From PubChem BioAssay AID1987 (The Scripps Research Institute Molecular Screening Center, 2009) come the findings set out here.

The whole screen tested about 320,000 compounds, of which about 560 (0.17%) were called active. The sample holds actives, similar compounds and a random draw of the others, so the mix is not that of the screen. Unmarked numbers belong to inactive results.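 Rule for the calls: active = inhibition above the campaign's mean inhibition across all tested compounds plus 3 SD (cut at about 9.5% in these data); inactive = the rest.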

This assay deals with Serine/threonine-protein phosphatase 5 (Homo sapiens) (UniProt P53041). The experiment in a line: PP5 phosphatase inhibitors, primary screen, biochemical, fluorescence (AID 1987).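 Note: 0% = DMSO only and 100% = 100 µM cantharidin control.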 Particulars: purified PP5c, OMFP substrate fluorescence; at 6.7 µM; active compounds read high.
Chain of Serine/threonine-protein phosphatase 5 (Homo sapiens) (P53041 whole entry, looked up): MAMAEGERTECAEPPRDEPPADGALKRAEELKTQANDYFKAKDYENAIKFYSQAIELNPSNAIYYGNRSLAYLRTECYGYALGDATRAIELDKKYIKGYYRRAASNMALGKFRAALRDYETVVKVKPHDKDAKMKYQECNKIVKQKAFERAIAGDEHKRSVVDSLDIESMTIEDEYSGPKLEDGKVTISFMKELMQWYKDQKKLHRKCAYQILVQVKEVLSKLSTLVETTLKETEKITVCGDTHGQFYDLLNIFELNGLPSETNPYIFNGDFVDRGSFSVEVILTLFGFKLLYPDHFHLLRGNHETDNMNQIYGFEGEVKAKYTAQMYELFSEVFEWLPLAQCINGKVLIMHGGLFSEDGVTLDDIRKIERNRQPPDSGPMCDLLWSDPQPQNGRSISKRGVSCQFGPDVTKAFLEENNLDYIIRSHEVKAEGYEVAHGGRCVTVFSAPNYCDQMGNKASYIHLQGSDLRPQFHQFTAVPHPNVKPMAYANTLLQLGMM
What is called inhibition is the relative decrease from the control value, in per cent. Turning to `O=S1(=O)CC/C(=N\Nc2ccc(F)cc2)c2ccsc21`, the inhibition is 1.6%.
Then `COc1ccc(S(=O)(=O)N2CCN(C(=O)c3cc(C)oc3C)CC2)cc1`, with 0.44%; and `Oc1c(C(c2ccccn2)N2CCOCC2)ccc2cccnc12` (stereo not drawn), with 11.2% (active).
Under `CCN(CC)c1nc(-c2ccccc2)cc(C(F)(F)F)c1C#N` stands 0.13%.
In the case of `N#CCc1c(C#N)c(N)nc(N2CCCC2)c1C#N`, the inhibition is 2.12%.
`COc1ccc(S(=O)(=O)NNC(=O)Nc2ccc(C)cc2)c(OC)c1`: the inhibition was 0.5%.
Under `Cc1ccc(C2=NN(C(=O)COc3ncnc4ccccc34)C(c3ccco3)C2)cc1` (stereo not drawn) stands -1.05%; under `O=C(C1=C[C@H](C2CC2)C[C@H](OCc2ccc(CO)cc2)O1)N1CCN(Cc2ccccc2)CC1`, 1.72%.
Then `Cc1c(CCC(=O)N[C@@H](CC(C)C)C(=O)O)c(=O)oc2c(C)c3oc4c(c3cc12)CCCC4`, with -1.14%.
Then `O=C(Nc1ccccc1)C1CC(=O)n2c(nc3ccccc32)N1` (stereo not drawn), with -0.67%; and `COc1ccc(N(CC(=O)NC2CCCC2)C(=O)CS(=O)CC(=O)Nc2ccc3c(c2)OCO3)cc1` (stereo not drawn), with 0.8%.
With `Cn1c(CC(=O)Nc2ccc(F)cc2)nnc1SCC(=O)NC1CCCCC1`, the inhibition was 1.34%.
As for `Cn1c(Cc2cccc3ccccc23)nnc1SCC(=O)N1CCN(c2cccc(Cl)c2)CC1`, the inhibition is 3.02%.
Under `CNc1nc(-c2ccccc2)cc(-c2ccccc2)n1` stands 3.18%; under `Cc1cccc(S(=O)(=O)N2CN(CC3CCCO3)c3nc4ccccc4nc32)c1` (stereo not drawn), 3.91%.
Under `COCCNC(=O)c1ccc2c(c1)ncn2-c1ccc(C)c(Cl)c1` stands -2.87%; under `CCN1C(=O)[C@H]2[C@@H](c3ccc(SC4CCCCC4)c(OC)c3)N[C@@](Cc3ccccc3)(C(=O)OC)[C@H]2C1=O`, 2.69%; under `Cc1nnc(SCc2nc3ccccc3nc2C)s1`, 12.1% (active).
In the case of `CCCCN(CCCC)CCCNC(=O)CN1C(=O)COc2ccc(S(=O)(=O)N3CCC(C)CC3)cc21`, the inhibition was -1.56%.
Under `Cc1ccccc1C(=O)NCC(c1ccco1)N1CCc2ccccc21` (stereo not drawn) stands -0.08%; under `COCCN(C(=O)COC(=O)Cc1cccc(OC)c1)c1c(N)n(Cc2ccccc2)c(=O)[nH]c1=O`, -0.76%; under `CCOC(=O)N1CCN(Cc2oc(CO)cc(=O)c2O)CC1`, 3.28%.
Then `COC(=O)CCCC1=CC2=CC(=O)C(C)(OC(=O)c3cccs3)C(=O)C2=CN1CC1CC1` (stereo not drawn), with 5.3%; and `Cc1ccc(S(=O)(=O)N(c2cccc(C)c2)C2CCS(=O)(=O)C2)cc1` (stereo not drawn), with 0.29%; and `CC(C)c1cc(CN2CCOCC2)cc(C(C)C)c1O`, with 1.58%.
For the molecule `CC(C)(C)N1C(=O)[C@H]2[C@@H](c3ccc(Br)cc3)N3C(=O)N(c4cccc(Cl)c4)C(=O)[C@@]3(C)[C@H]2C1=O`, the inhibition is 5.22%.
On to `O=C1C=C(c2cccc(Br)c2)C[C@@H](c2ccc(F)cc2)C1`, for which the inhibition was 2.74%.
Under `COc1ccc(NC(=O)CNC(=O)Cc2ccccc2)cc1OC` stands -2.46%.
Under `COc1ccc(NC(=O)COC(=O)CNC(=O)C2CCCCC2)cc1` stands -1.03%.
Regarding `CCC(C(=O)NCCC(C)C)N(Cc1ccccc1Cl)C(=O)c1snc(C(N)=O)c1N` (stereo not drawn), the inhibition was -2.16%.
As to `C=CCOc1ccc(/C=C/C(=O)OCC(=O)NCC2CCCO2)cc1` (stereo not drawn), the inhibition is -0.48%.
Under `O=C(NCCCN1CCCCCC1)C1CC(=O)N(C2CCCC2)C1` (stereo not drawn) stands 0.05%; under `CC(=O)N1CCOc2ccc(S(=O)(=O)N3CCC(C(=O)Nc4ccccc4F)CC3)cc21`, -2.25%.
Under `COc1ccc(NC(=S)SC)cc1OC` stands 3.15%; under `Cn1c(=O)c2sccc2n(Cc2ccc(Br)cc2)c1=O`, 3.16%; under `O=[N+]([O-])c1cc([N+](=O)[O-])c2cccnc2c1O`, 2%.
Take `COc1ccc(/C=C2\SC(=S)N(CCC(=O)Nc3cccc(C(=O)O)c3)C2=O)cc1OC`: the inhibition was 0.86%.
On to `O=C(OCc1cn(-c2ccc(Cl)c(Cl)c2)nn1)c1ccccc1Cl`, for which the inhibition is 1.67%.
`CC1CCCC(C)N1C(=O)COC(=O)COc1ccccc1C#N` (stereo not drawn): the inhibition was -0.87%.
Under `CN(C)c1nc(N)nc(CSc2ccccn2)n1` stands 1.71%; under `CSCc1ccc(C(=O)Nc2cc(C)cc(C)c2)cc1`, -1.23%.
Then `Cc1nnc(SCc2cc(=O)[nH]c(N3CCN(Cc4ccccc4)CC3)n2)s1`, with 1.51%.
Take `COc1ccc(Cl)cc1C(=O)Nc1ccc(N(C)C(C)=O)cc1`: the inhibition is 0.43%.
For `Cc1cccc(NC(=O)c2cccc(C(=O)Nc3cccc(C)c3C)n2)c1C`, the inhibition is -0.92%.
Consider `Nc1nc(Sc2ncccc2[N+](=O)[O-])n[nH]1`, for which the inhibition is 1.94%.
Then `CC(C)COC(=O)c1ccc(NC(=O)C2C3C=CC(C3)C2C(=O)O)cc1` (stereo not drawn), with 1.86%; and `COc1ccc(-n2nnnc2SCc2nc(N)nc(N3CCOCC3)n2)cc1`, with 0.58%.
With `O=C(O)C1CCC(CNS(=O)(=O)c2ccc(Br)cc2)CC1` (stereo not drawn), the inhibition is -2.97%.
For `O=C(Nc1ccccc1F)C1C2C=CC3(O2)C1C(=O)N(c1cccnc1)C3C(=O)NC1CCCCC1` (stereo not drawn), the inhibition is 2.73%.
Under `Cc1ccc(-n2nc(-c3ccco3)cc2C(=O)NCc2cccnc2)cc1` stands 2.97%; under `Cn1cnnc1Sc1ccc(S(C)(=O)=O)cc1[N+](=O)[O-]`, -0.46%.
Then `Cc1ccc(NC2=NC(c3ccccc3)n3c(nc(C)cc3=O)N2)cc1` (stereo not drawn), with 0.48%.
Then `COc1cc(/C=C2/SC(=S)N(Cc3ccccc3)C2=O)cc(OC)c1O`, with 10.8% (active).
Take `CC(C)(C)n1nc2c(c1NC(=O)c1ccc(S(=O)(=O)N3CCCC3)cc1)CS(=O)C2` (stereo not drawn): the inhibition is -2.2%.
Under `CSCC[C@H](NC(=O)N1CCn2c1nc1ccccc12)C(=O)NCc1ccc2c(c1)OCO2` stands -0.3%; under `COc1ccc(NC(=O)CSc2nncc(=O)n2N)cc1OC`, 2.92%; under `COc1cc(C(=O)Nn2c(O)c(C3=c4ccccc4=NC3=O)sc2=S)ccc1O`, -1.88%.
On to `O=C(CN(CC1CCCO1)C(=O)CNS(=O)(=O)c1ccc(Cl)cc1)NCc1ccccc1` (stereo not drawn), for which the inhibition is -1.95%.
